# From ChEMBL document CHEMBL1961873, “Compounds: GSK PKIS; Assays: Nanosyn kinase panel” (2012)
# Columns and labels:
# [1] = molecular target: Serine/threonine-protein kinase pim-2 (Homo sapiens) (UniProt Q9P1W9); conditions: at 1 µM;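 further: each value is a mean of the inhibition measurements against the kinase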
# [2] = molecular target: Serine/threonine-protein kinase pim-3 (Homo sapiens) (UniProt Q86V86); conditions: at 0.1 µM
# [3] = molecular target: Serine/threonine-protein kinase pim-3 (Homo sapiens) (UniProt Q86V86); conditions: at 1 µM
# [4] = molecular target: T1, MAP kinase-activated protein kinase 5 (Homo sapiens) (UniProt Q8IW41); conditions: at 0.1 µM
# T1 sequence (whole entry): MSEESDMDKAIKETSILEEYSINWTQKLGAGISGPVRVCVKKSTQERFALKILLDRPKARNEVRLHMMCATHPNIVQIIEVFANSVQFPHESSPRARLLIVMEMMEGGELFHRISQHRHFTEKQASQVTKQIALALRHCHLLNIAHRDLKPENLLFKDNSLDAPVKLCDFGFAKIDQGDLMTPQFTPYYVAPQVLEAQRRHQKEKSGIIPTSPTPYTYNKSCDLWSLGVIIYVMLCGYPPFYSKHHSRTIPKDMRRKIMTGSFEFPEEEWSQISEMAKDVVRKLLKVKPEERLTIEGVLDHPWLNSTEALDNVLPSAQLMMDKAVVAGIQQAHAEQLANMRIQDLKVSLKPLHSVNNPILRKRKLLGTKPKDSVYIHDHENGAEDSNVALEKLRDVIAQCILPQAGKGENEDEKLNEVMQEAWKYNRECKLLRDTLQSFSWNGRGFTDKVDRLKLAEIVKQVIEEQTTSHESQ
# [5] = molecular target: T1, MAP kinase-activated protein kinase 5 (Homo sapiens); conditions: at 1 µM
# [6] = molecular target: Serine/threonine-protein kinase SIK1 (Homo sapiens) (UniProt P57059); conditions: at 0.1 µM
# [7] = molecular target: Serine/threonine-protein kinase SIK1 (Homo sapiens) (UniProt P57059); conditions: at 1 µM
# [8] = molecular target: Serine/threonine-protein kinase SIK2 (Homo sapiens) (UniProt Q9H0K1); conditions: at 0.1 µM
# [9] = molecular target: Serine/threonine-protein kinase SIK2 (Homo sapiens) (UniProt Q9H0K1); conditions: at 1 µM
# [10] = molecular target: T2, Serine/threonine-protein kinase TBK1 (Homo sapiens) (UniProt Q9UHD2); conditions: at 0.1 µM
# T2 sequence (whole entry): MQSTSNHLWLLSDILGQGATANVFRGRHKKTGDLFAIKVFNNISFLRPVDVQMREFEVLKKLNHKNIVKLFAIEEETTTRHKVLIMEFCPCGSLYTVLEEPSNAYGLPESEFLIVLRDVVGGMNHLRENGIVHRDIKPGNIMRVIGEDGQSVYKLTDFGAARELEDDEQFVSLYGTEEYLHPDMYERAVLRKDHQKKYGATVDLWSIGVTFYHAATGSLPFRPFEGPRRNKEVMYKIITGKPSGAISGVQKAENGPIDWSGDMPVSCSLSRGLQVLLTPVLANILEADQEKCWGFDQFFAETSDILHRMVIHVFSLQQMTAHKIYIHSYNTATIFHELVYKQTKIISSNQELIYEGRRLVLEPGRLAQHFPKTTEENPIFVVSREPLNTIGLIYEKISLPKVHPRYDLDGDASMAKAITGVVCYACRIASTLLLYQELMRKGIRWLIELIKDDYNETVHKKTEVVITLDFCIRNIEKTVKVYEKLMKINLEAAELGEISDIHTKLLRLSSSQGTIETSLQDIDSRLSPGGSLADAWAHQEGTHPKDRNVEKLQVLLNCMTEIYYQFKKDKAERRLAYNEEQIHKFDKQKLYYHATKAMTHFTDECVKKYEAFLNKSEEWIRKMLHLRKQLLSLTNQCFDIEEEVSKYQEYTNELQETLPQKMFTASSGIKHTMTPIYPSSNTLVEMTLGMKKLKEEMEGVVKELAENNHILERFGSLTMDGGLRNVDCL
# [11] = molecular target: T2, Serine/threonine-protein kinase TBK1 (Homo sapiens); conditions: at 1 µM
# [12] = molecular target: T3, Testis-specific serine/threonine-protein kinase 1 (Homo sapiens) (UniProt Q9BXA7); conditions: at 0.1 µM
# T3 sequence (whole entry): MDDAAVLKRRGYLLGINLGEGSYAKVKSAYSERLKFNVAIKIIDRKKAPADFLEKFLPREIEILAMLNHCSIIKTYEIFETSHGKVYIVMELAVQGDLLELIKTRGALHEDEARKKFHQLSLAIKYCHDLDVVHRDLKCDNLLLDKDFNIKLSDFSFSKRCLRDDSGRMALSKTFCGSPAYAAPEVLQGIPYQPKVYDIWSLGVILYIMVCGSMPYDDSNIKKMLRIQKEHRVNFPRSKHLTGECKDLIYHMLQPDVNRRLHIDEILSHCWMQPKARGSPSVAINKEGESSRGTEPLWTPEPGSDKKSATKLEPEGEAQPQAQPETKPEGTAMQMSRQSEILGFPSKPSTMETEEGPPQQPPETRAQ
# [13] = molecular target: T3, Testis-specific serine/threonine-protein kinase 1 (Homo sapiens); conditions: at 1 µM
# [14] = molecular target: T4, Testis-specific serine/threonine-protein kinase 2 (Homo sapiens) (UniProt Q96PF2); conditions: at 0.1 µM
# T4 sequence (whole entry): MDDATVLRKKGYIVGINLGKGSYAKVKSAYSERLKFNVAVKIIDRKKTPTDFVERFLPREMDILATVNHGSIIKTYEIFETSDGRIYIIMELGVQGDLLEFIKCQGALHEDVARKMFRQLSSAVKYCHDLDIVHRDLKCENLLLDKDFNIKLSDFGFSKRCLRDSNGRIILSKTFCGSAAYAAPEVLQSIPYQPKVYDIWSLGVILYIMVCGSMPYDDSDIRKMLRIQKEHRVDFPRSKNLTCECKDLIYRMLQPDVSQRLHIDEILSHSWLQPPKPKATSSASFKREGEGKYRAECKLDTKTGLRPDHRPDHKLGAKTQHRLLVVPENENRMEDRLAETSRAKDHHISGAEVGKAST
# [15] = molecular target: T4, Testis-specific serine/threonine-protein kinase 2 (Homo sapiens); conditions: at 1 µM
# [16] = molecular target: Casein kinase I isoform alpha (Homo sapiens) (UniProt P48729); conditions: at 0.1 µM
# [17] = molecular target: Casein kinase I isoform alpha (Homo sapiens) (UniProt P48729); conditions: at 1 µM
# [18] = molecular target: Casein kinase I isoform gamma-1 (Homo sapiens) (UniProt Q9HCP0); conditions: at 0.1 µM
# [19] = molecular target: Casein kinase I isoform gamma-1 (Homo sapiens) (UniProt Q9HCP0); conditions: at 1 µM
# [20] = molecular target: Casein kinase I isoform gamma-2 (Homo sapiens) (UniProt P78368); conditions: at 0.1 µM;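 further: values are mean inhibition figures reported as part of the GSK PKIS dataset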
# Sequence of Casein kinase I isoform gamma-2 (Homo sapiens) (P78368 whole entry, looked up, canonical isoform): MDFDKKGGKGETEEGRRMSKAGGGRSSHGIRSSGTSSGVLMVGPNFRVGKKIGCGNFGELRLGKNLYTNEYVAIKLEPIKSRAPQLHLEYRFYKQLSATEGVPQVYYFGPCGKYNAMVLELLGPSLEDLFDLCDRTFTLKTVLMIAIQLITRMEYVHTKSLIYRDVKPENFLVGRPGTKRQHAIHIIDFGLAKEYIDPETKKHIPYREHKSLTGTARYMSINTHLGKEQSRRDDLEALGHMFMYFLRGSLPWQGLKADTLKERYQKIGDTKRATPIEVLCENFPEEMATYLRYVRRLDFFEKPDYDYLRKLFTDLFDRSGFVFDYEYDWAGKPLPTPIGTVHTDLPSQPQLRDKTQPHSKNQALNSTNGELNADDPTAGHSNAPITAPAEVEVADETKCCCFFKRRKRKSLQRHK
# Sequence of Casein kinase I isoform gamma-1 (Homo sapiens) (Q9HCP0 whole entry, looked up, canonical isoform): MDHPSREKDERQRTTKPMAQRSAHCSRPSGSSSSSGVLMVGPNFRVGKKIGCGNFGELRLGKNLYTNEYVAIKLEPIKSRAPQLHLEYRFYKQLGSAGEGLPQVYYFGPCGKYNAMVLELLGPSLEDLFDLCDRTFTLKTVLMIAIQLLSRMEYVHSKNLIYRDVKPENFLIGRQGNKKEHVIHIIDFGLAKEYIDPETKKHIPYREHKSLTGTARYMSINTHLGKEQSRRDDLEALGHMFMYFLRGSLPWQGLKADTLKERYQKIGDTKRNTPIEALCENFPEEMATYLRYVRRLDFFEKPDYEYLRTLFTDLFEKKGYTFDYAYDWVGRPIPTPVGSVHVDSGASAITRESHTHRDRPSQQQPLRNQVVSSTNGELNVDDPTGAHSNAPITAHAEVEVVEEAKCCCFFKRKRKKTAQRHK
# Sequence of Casein kinase I isoform alpha (Homo sapiens) (P48729 2-337 limits assumed): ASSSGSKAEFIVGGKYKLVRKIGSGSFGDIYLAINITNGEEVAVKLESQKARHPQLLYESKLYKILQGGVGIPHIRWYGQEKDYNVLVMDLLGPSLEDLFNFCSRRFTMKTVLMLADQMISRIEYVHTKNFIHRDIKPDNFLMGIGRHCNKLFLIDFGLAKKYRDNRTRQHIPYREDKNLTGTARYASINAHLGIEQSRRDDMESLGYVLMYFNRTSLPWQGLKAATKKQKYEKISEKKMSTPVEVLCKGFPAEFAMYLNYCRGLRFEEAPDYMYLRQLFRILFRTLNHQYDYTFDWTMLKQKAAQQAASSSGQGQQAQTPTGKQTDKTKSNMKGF
# Sequence of Serine/threonine-protein kinase pim-2 (Homo sapiens) (Q9P1W9 whole entry, looked up): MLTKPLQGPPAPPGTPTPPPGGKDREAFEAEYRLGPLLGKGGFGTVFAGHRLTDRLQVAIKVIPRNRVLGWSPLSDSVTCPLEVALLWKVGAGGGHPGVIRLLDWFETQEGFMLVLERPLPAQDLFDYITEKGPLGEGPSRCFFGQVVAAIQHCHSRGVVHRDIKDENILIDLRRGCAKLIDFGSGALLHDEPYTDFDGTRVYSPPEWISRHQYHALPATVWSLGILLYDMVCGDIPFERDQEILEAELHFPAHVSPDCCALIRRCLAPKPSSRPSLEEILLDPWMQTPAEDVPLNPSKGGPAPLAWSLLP
# Sequence of Serine/threonine-protein kinase SIK1 (Homo sapiens) (P57059 whole entry): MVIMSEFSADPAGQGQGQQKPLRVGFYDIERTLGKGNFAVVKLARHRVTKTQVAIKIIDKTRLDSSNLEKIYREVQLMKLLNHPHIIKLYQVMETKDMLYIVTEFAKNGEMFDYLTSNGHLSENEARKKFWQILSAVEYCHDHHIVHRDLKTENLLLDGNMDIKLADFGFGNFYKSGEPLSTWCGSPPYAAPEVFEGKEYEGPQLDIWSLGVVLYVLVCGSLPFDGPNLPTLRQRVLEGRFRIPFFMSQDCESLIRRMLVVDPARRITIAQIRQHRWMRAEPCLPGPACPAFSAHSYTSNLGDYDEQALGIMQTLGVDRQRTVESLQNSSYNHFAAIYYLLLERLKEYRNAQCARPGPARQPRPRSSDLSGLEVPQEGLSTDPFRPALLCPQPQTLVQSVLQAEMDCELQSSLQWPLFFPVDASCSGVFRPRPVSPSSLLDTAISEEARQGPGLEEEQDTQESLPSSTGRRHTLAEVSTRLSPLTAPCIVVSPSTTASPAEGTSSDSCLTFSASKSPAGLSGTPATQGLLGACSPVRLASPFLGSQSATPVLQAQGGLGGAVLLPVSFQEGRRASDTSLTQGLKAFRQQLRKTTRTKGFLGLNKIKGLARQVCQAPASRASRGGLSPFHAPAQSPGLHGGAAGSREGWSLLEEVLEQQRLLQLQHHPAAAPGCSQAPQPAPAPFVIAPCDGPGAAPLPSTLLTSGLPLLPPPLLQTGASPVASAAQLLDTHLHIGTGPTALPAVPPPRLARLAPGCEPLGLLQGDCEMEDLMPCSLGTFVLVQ
# Sequence of Serine/threonine-protein kinase SIK2 (Homo sapiens) (Q9H0K1 whole entry, looked up): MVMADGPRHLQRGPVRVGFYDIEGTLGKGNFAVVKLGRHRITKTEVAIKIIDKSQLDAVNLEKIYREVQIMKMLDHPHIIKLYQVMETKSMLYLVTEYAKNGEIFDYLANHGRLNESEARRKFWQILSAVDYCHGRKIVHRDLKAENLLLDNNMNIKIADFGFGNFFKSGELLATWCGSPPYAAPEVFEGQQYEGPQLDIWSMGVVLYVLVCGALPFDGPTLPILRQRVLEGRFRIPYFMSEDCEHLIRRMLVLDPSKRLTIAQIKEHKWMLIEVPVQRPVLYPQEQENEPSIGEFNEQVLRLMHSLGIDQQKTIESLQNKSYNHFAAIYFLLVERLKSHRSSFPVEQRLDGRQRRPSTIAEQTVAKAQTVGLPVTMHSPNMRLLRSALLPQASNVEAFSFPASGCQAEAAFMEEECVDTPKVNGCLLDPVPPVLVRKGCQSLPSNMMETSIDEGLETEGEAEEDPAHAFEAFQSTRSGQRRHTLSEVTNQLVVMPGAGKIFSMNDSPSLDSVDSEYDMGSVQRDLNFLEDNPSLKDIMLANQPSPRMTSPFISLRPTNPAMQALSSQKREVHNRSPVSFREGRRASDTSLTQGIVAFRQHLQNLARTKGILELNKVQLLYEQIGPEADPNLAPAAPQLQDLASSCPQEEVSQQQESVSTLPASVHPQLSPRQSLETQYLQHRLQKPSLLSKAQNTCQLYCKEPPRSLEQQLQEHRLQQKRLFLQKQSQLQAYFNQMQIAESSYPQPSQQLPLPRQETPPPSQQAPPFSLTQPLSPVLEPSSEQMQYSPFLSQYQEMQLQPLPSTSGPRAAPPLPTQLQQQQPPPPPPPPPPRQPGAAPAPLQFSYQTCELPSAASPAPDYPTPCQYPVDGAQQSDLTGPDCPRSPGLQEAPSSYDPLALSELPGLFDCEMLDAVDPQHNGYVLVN
Compound,inhibition [1],inhibition [2],inhibition [3],inhibition [4],inhibition [5],inhibition [6],inhibition [7],inhibition [8],inhibition [9],inhibition [10],inhibition [11],inhibition [12],inhibition [13],inhibition [14],inhibition [15],inhibition [16],inhibition [17],inhibition [18],inhibition [19],inhibition [20]
CCOc1nccc2c1nc(-c1nonc1N)n2CC,1.49%,3.33%,5.37%,2.15%,3.99%,4.04%,5.99%,4.45%,9.31%,1.76%,6.01%,3.94%,4.63%,2.77%,4.45%,3.85%,2.28%,2.65%,1.76%,1.95%
c1ccc(Nc2ncc(-c3ccccc3)o2)cc1,-0.45%,0.11%,2.31%,2.01%,1.68%,3.63%,12.6%,7.32%,13.8%,5.72%,5.74%,5.73%,6.03%,2.44%,3.66%,4.02%,7.73%,3.94%,5.22%,3.32%
CN(C)c1cc2c(Nc3ccc4c(cnn4Cc4ccccc4)c3)ncnc2cn1,0.31%,-0.8%,0.43%,0.61%,0.28%,3.9%,4.59%,2.41%,4.92%,1.07%,3.14%,3.54%,-2.44%,1.31%,-1.33%,0.64%,4.63%,2.47%,3.24%,2.05%
O=C(Nc1ccc(Oc2ccc3[nH]c(NC(=O)c4ccco4)nc3c2)cc1)Nc1cc(C(F)(F)F)ccc1F,-3.75%,0.09%,0.78%,-0.29%,-0.75%,4.18%,4.41%,-4.88%,0.5%,0.65%,0.97%,0.73%,0.2%,0.45%,-0.72%,0.72%,1.23%,-3.78%,-2.12%,-4.05%
Oc1cccc(-c2nc(-c3ccccc3)[nH]c2-c2ccncc2)c1,0.33%,-1.73%,1.72%,1.55%,1.19%,8.44%,11.6%,4.34%,10.2%,1.64%,2.77%,5.01%,2.8%,3.51%,2.57%,12.6%,23.9%,2.26%,3.29%,2.14%
COc1cccc(-n2ncc3c(N/N=C/c4ccc(C)cc4)ncnc32)c1,0.75%,2.2%,8.3%,1.88%,2.22%,7.95%,12.6%,8.99%,14.7%,2.64%,5.4%,5.91%,15.2%,2.36%,3.89%,3%,8.69%,6.44%,11.2%,6.88%
CC(C)c1ccc2c(c1)NC(=O)/C2=N/Nc1ccc(S(N)(=O)=O)cc1,1.32%,2.03%,3.02%,0.46%,0.35%,1.04%,7.02%,2.29%,2.16%,-1%,-0.26%,-0.2%,1.24%,0.12%,0.46%,0.06%,0.18%,0.11%,0.56%,0.63%
CCn1c(-c2nonc2N)nc2ccc(F)cc21,0.34%,-0.77%,4.99%,2.78%,4.45%,4.96%,8.41%,7.14%,12.5%,5.18%,4.44%,5.02%,7.33%,2.94%,4.64%,3.7%,4.99%,4.91%,5.86%,5.17%
CCCN1CCCC(c2ccc(Nc3nc(Nc4cc(F)ccc4C(N)=O)c4cc[nH]c4n3)c(OC)c2)C1 (stereo not given),7.35%,4.99%,40.8%,5.81%,33.2%,6.07%,10.2%,2.41%,11%,4.22%,11.5%,81%,92.6%,62.5%,86%,44.3%,78.5%,36.1%,78%,29.6%
NS(=O)(=O)c1cccc(-c2cc3ccncc3cc2OCc2ccccc2)c1,0.25%,-1.15%,-3.18%,1.74%,0.61%,0.44%,5.64%,1.16%,3.39%,2.28%,6.61%,2.13%,0.96%,2.68%,0.84%,0.06%,3.92%,4.57%,4.83%,3.06%
Nc1nccc(-c2c(-c3ccc(F)cc3)ncn2CCCN2CCOCC2)n1,1.68%,2.11%,1.36%,1.45%,4.08%,2.84%,6.36%,7.84%,11.6%,0.96%,4.85%,3.5%,3.45%,2.07%,2.83%,6.3%,27.3%,3.45%,5.49%,2.84%
CS(=O)(=O)CCNCc1nc(-c2ccc3ncnc(Nc4ccc(OCc5cccc(C(F)(F)F)c5)cc4)c3c2)cs1,-0.33%,-0.43%,0.97%,1.44%,-0.14%,4.28%,0.42%,1.04%,2.49%,2.22%,0.57%,2.83%,2.19%,0.45%,0.58%,0.49%,4.64%,1.2%,2.03%,0.96%
COC(=O)Nc1nc2cc(Oc3ccc(NC(=O)Nc4cccc(Br)c4)cc3)ccc2[nH]1,-0.13%,-0.57%,0.5%,1.32%,1.31%,7.8%,11.9%,-0.32%,7.96%,-1.34%,3.82%,2.91%,2.52%,2.72%,2.43%,4.89%,9.35%,1.77%,2.02%,0.89%
